Data as given in the supplement of paper PMC8253809.
Where “and” joins values, the source holds several entries; their conditions need not be identical. Equal values may be shown once.

What was measured:
Assay in all cases: growth inhibition (% activity, log2 RLU normalised to DMSO / staurosporine); higher = more growth inhibition
Details in all cases: 33 µM
[1] = tested on: DIPGX29 (H3.3 K27M diffuse intrinsic pontine glioma line)
Procedure, shortened: (§1)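 Approved drugs were tested in triplicate at a single final concentration of about 33 μM for 7 days at 37 °C, 5% CO2, on pHGG cell lines and H9-derived neural stem cells. Readout was CellTiter-Glo luminescence, log2-transformed and scaled per plate to % activity between solvent and positive control wells. The median over replicates gives the growth-inhibition value.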

[2] = tested on: DIPGX37 (H3.3 K27M diffuse intrinsic pontine glioma line)
Procedure, shortened: as §1

[3] = tested on: DIPGX7 (H3.3 K27M diffuse intrinsic pontine glioma line)
Procedure, shortened: as §1

[4] = tested on: DIPGX9 (diffuse intrinsic pontine glioma line)
Procedure, shortened: as §1

[5] = tested on: HGGX39 (paediatric high-grade glioma line)
Procedure, shortened: as §1

[6] = tested on: HGGX6 (H3.3 G34R paediatric high-grade glioma line)
Procedure, shortened: as §1

[7] = tested on: HNSC
Procedure, shortened: as §1

[8] = tested on: SUDIPGIV (diffuse intrinsic pontine glioma line)
Procedure, shortened: as §1

[9] = tested on: SUDIPGVI (diffuse intrinsic pontine glioma line)
Procedure, shortened: as §1

[10] = tested on: SUDIPGXIII (diffuse intrinsic pontine glioma line)
Procedure, shortened: as §1

SMILES | growth inhibition [1] | growth inhibition [2] | growth inhibition [3] | growth inhibition [4] | growth inhibition [5] | growth inhibition [6] | growth inhibition [7] | growth inhibition [8] | growth inhibition [9] | growth inhibition [10]
CC1(C)S[C@@H]2[C@H](NC(=O)[C@H](N)c3ccccc3)C(=O)N2[C@H]1C(=O)O | 0.915% and -0.852% | 0.428% and -3.6% | -0.263% and 0.439% | 2.01% and -1.14% | 0.0853% and 0.776% | 0.491% and -0.506% | -1.66% and -0.947% | 0.0994% and -1.08% | 1.4% and -3.54% | 0.006% and 0.466%
NCCCC(O)(P(=O)(O)O)P(=O)(O)O | -0.387% | -3.88% | 0.704% | 0.583% | -0.159% | -0.423% | 1.02% | -0.208% | 1.59% | 0.669%
COC(=O)C1=C(C)NC(C)=C(C(=O)OC(C)C)C1c1cccc2nonc12 (stereo not given) | -2.46% | -3.83% | 1.18% | -3.89% | -6.2% | -4.5% | -4.73% | -4.11% | -12.6% | 3.66%
CC(C)OC(=O)C(C(=O)OC(C)C)=C1SC=CS1 | 12.7% | 6.67% | 26.1% | 4.32% | 8.43% | 13.3% | 43.7% | 16.3% | -3.26% | 2.97%
Clc1ccc(CCC(Cn2ccnc2)Sc2c(Cl)cccc2Cl)cc1 (stereo not given) | 5.06% | 1.97% | 3.57% | 4.57% | 13.2% | 10.2% | 10.2% | 13.5% | 4.83% | 11.4%
CN(C)CCOC(c1ccccc1)c1ccccc1 | -3.3% | -0.629% | -0.0174% | -1.77% | -3.3% | -2.72% | 2.53% | -1.12% | -3.73% | -1.22%
C=C1CC[C@H](O)C/C1=C/C=C1\CCC[C@]2(C)[C@@H]([C@H](C)/C=C/[C@H](C)C(C)C)CC[C@@H]12 | 3.21% | 5.04% | 5.34% | 3.65% | 7.46% | 4.35% | 9.22% | 3.53% | 4.49% | 0.866%
CC(=O)O[C@]1(C(C)=O)CC[C@H]2[C@@H]3C[C@H](C)C4=CC(=O)CC[C@]4(C)[C@H]3CC[C@@]21C | -3.25% | 0.463% | -0.594% | -0.287% | -4.12% | -0.715% | 31.3% | -4.85% | -6.53% | 4.79%
NC(=O)NO | -5.64% | -0.579% | -2.73% | -1.74% | -1.77% | -4.15% | 2.98% | -2.11% | -4.44% | 1.21%
O=S(=O)(O)CCS | -1.06% | 0.485% | -0.101% | 0.715% | -0.445% | -1.07% | 0.589% | -0.0759% | 1.78% | -0.97%
OC(Cn1cncn1)(Cn1cncn1)c1ccc(F)cc1F | 0.884% | -0.267% | 1.06% | 1.31% | 1.3% | 1.42% | 1.54% | -0.234% | 1.91% | 0.862%
CN1[C@@H]2CC[C@H]1CC(OC(=O)c1c[nH]c3ccccc13)C2 (stereo not given in full) | 4.79% | 5.76% | 6.41% | 23.4% | 7.53% | 1.59% | 58.8% | 9.21% | 1.15% | 0.619%
O=C(O)c1cc(/N=N/c2ccc(S(=O)(=O)Nc3ccccn3)cc2)ccc1O | 1.07% | -1.79% | 1.57% | 0.949% | 1.21% | 1.04% | -0.205% | 0.115% | 1.96% | -0.524%
C=C1CCC(O)CC1=CC=C1CCCC2(C)C1CCC2C(C)CCCC(C)(C)O (stereo not given) | -0.0142% | 2.58% | 3.34% | -0.221% | 3.14% | 0.603% | -1.74% | 3.43% | -3.1% | -0.781%
O=C(O)c1cn(-c2ccc(F)cc2)c2cc(N3CCNCC3)c(F)cc2c1=O | 1.77% | 0.654% | 2.46% | 2.37% | 4.02% | 3.31% | 1.3% | 4.25% | 3.85% | 0.944%
CC[C@H]1OC(=O)C[C@@H](O)[C@H](C)[C@@H](O[C@@H]2O[C@H](C)[C@@H](O)[C@H](N(C)C)[C@H]2O)[C@@H](CCN2C[C@H](C)C[C@H](C)C2)C[C@@H](C)C(=O)/C=C/C(C)=C/[C@@H]1CO[C@@H]1O[C@H](C)[C@@H](O)[C@@H](OC)[C@H]1OC | -3.18% | -1.96% | -0.192% | -2.36% | -3.76% | -3.98% | 3.6% | -3.04% | -5.87% | 1.2%
CC(C)NCC(O)c1ccc(O)c(O)c1 (stereo not given) | -3.68% | -0.899% | -1.64% | -0.316% | -1.58% | 0.187% | -3.47% | -0.959% | -4.2% | -0.909%
CC(C)(C)NC(=O)[C@H]1CC[C@H]2[C@@H]3CC[C@H]4NC(=O)C=C[C@]4(C)[C@H]3CC[C@]12C | 1.8% | 1.06% | 2.69% | 0.827% | 2.11% | -0.348% | 4.13% | 0.54% | 1.81% | 0.754%
CC(C(=O)O)c1cccc(C(=O)c2ccccc2)c1 (stereo not given) | -0.509% | -1.31% | -0.656% | -0.0225% | 1.05% | 0.639% | 0.455% | -5.26% | 1.35% | -0.582%
N=C(N)c1ccc2cc(OC(=O)c3ccc(N=C(N)N)cc3)ccc2c1 | -0.193% | -3.07% | -0.0416% | -0.893% | -0.167% | 1.06% | 2.26% | 1.8% | 0.556% | -0.295%
CC(S)C(=O)NCC(=O)O (stereo not given) | 0.154% | -1.2% | -0.0217% | 1.07% | 2.86% | 0.336% | 0.528% | -0.0269% | -0.507% | -0.969%
NS(=O)(=O)c1cc2c(cc1Cl)N=C(CSCc1ccccc1)NS2(=O)=O | -2.8% | -0.538% | -2.64% | -1.82% | -3.59% | -4.3% | 3.58% | -1.69% | -6.04% | -0.239%

SMILES | growth inhibition [1] | growth inhibition [2] | growth inhibition [3] | growth inhibition [4] | growth inhibition [5] | growth inhibition [6] | growth inhibition [7] | growth inhibition [8] | growth inhibition [9] | growth inhibition [10]
CN(C)c1ccc(C(=C2C=CC(=[N+](C)C)C=C2)c2ccc(N(C)C)cc2)cc1 | 39.6% | 42.1% | 42.3% | 41.4% | 51.4% | 48.2% | 72.2% | 43.1% | 50% | 74.4%
CN1CCC(OC(c2ccccc2)c2ccccc2)CC1 | 1.96% | 3.9% | 1.96% | 0.713% | 4.23% | 2.61% | 2.96% | 1.77% | 3.73% | -1.75%
CC1CCc2c(N3CCC(O)CC3)c(F)cc3c(=O)c(C(=O)O)cn1c23 (stereo not given) | 1.83% | 2.99% | 1.32% | 2.53% | 3.35% | 2.89% | 4.09% | 0.692% | 3.03% | -1.17%
CCCCN(CCCC)CCCOC(=O)c1ccc(N)cc1 | 2.46% | 2.29% | 5.01% | 2.44% | 6.95% | 5.63% | 8.9% | 1.64% | 3.72% | -1.97%
O=C(O)c1cn(C2CC2)c2cc(N3CCNCC3)c(F)cc2c1=O | -1.96% | -2.35% | -2.23% | -1.26% | -1.56% | -1.82% | -1.04% | -1.7% | -2.88% | -1.57%
CC(C)C[C@H](NC(=O)[C@H](Cc1ccccc1)NC(=O)c1cnccn1)B(O)O | 53.3% | 60.7% | 60% | 59.1% | 58.5% | 60.1% | 64.2% | 59.3% | 56.3% | 69.9%
COC(=O)C1=CO[C@@H](O)[C@@H]2C(CO)=CC[C@H]12 | -0.243% | 2.53% | -0.199% | 2.66% | -0.158% | 2.23% | -1.1% | -0.3% | -0.83% | 1.32%
O=C(O)c1cccnc1 | 0.555% | 1.13% | 0.846% | 1.6% | 0.355% | 1.52% | -0.701% | -0.463% | 1.65% | -1.24%
CC(=O)OCC(=O)[C@@]1(O)[C@H](C)C[C@H]2[C@@H]3CCC4=CC(=O)C=C[C@]4(C)[C@@]3(F)[C@@H](O)C[C@@]21C | 6.47% | 3.67% | 1.89% | 6.29% | 6.91% | 5.01% | 2.34% | 5.88% | 3.94% | 1.28%
COc1c(N2C[C@@H]3CCCN[C@@H]3C2)c(F)cc2c(=O)c(C(=O)O)cn(C3CC3)c12 | 0.967% | 2.87% | 5.33% | 1.28% | 3.99% | 2.07% | 2.61% | 0.935% | 2.05% | -1.1%
CCCCCCCCCCCCCCCC[N+](C)(C)C | 27.4% | 41.6% | 34% | 22.2% | 48.6% | 23.6% | 59.5% | 36.8% | 57.8% | 18.1%
O=c1ccn([C@@H]2O[C@H](CO)[C@@H](O)[C@H]2O)c(=O)[nH]1 | -0.716% | -1.37% | 1.57% | -0.704% | 0.73% | -4.51% | 17.6% | -1.57% | -0.357% | -2.42%
CC(=O)N1CCN(c2ccc(OCC3COC(Cn4ccnc4)(c4ccc(Cl)cc4Cl)O3)cc2)CC1 (stereo not given) | 5.63% | 1.48% | 11.2% | 4.81% | 13.3% | 9.98% | 7.8% | 13.7% | 7% | 12%
CSc1nc2cc(Cl)c(Oc3cccc(Cl)c3Cl)cc2[nH]1 | 1.22% | -0.121% | -0.253% | 0.647% | 4.81% | 3.1% | -0.0294% | 2.29% | 1.54% | 2.86%
CNC(=O)c1cc(Oc2ccc(NC(=O)Nc3ccc(Cl)c(C(F)(F)F)c3)cc2)ccn1 | 35.1% | 67.2% | 28.2% | 25.6% | 50.7% | 32% | 76.1% | 41.2% | 60.7% | 69.3%
N[C@H](Cc1ccccc1)C(=O)O | 1.07% | 4.02% | 1.99% | 1.11% | 3.77% | 0.895% | 14.5% | 3.32% | 2.63% | 2.11%
O=C1Cc2cc(CCN3CCN(c4nsc5ccccc45)CC3)c(Cl)cc2N1 | 1.66% | 1.3% | 10.1% | 1.16% | 3.71% | 2.44% | 1.23% | 2.05% | -3.95% | 3.01%
Cc1nc(Nc2ncc(C(=O)Nc3c(C)cccc3Cl)s2)cc(N2CCN(CCO)CC2)n1 | 8.3% | -3.6% | 2.53% | 12.4% | 15.6% | 10.8% | 20% | -0.76% | 2.41% | 2.8%
O=NN(CCCl)C(=O)NC1CCCCC1 | 0.207% | 0.604% | 3.11% | 1.74% | 2.6% | 0.392% | 8.64% | 0.873% | 2.64% | 0.32%
CN/C(=N\CCSCc1nc[nH]c1C)NC#N | 0.842% | 1.91% | 1.01% | 0.766% | 1.68% | 1.98% | 0.707% | -0.184% | 2.38% | 0.0177%
CCC(=O)O[C@]1(C(=O)CCl)[C@@H](C)C[C@H]2[C@@H]3C[C@H](F)C4=CC(=O)C=C[C@]4(C)[C@@]3(F)[C@@H](O)C[C@@]21C | 3.65% | 5.29% | 1.18% | 4.83% | 7.98% | 1.82% | -1.07% | 1.52% | 3.9% | 1.38%
